Compound activity: PubChem, National Center for Advancing Translational Sciences (NCATS)
A selection: hits, their analogues and other compounds. The true share with any hit is near 4.8%.
IL-1B inflam inh: inflammasome signaling inhibition, IL-1 beta readout; THP-1 LPS/ATP IL-1B secretion, AlphaLISA, 16 h; active compounds read low; activity change, % at 57.5 µM; actives 4.7% (n = 360,000); AID 743279; in the data active = activity change below about -50%; inconclusive = mostly about -30% to -49%
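THP-1 cells pretreated 1 hr with compounds (up to 57.5 uM final), then stimulated with LPS (250 ng/mL final) plus ATP (1.25 mM final); secreted IL-1B measured by AlphaLISA after 16 hr, decreased signal indicating inhibition.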
USP2a block: USP2a (human) protease inhibition. O75604. USP2 core, Ub-CHOP2 coupled fluorogenic reporter, 485/531. Potency, µM (doses to about 38.3 µM), most hits filed as inhibitors. actives 0.01% (n = 330,000). AID 463254
Target sequence (O75604 whole entry, looked up): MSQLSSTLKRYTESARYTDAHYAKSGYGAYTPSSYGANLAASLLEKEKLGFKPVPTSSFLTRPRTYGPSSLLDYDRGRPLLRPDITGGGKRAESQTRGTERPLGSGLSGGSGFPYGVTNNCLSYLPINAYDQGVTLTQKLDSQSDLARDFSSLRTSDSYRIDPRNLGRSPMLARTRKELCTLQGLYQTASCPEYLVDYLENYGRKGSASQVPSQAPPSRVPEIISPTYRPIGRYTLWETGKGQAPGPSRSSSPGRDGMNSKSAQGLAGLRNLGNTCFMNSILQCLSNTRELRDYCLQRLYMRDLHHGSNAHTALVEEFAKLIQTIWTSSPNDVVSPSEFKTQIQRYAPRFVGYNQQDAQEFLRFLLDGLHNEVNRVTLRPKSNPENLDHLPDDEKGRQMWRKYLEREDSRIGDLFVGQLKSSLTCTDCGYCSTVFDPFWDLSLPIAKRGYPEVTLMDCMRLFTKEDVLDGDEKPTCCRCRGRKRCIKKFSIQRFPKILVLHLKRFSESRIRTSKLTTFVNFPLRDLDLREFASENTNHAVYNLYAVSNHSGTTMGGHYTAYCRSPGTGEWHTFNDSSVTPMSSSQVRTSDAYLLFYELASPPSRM
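Cell-free coupled assay: 10nM USP2 core preincubated 30min RT with compound in Tris-HCl pH 8.0/CaCl2/CHAPS buffer, then 25nM Ub-CHOP2 and 25nM reporter substrate; fluorescence (Ex 485/Em 531) read after 60min RT, normalized to NEM inhibition, concentration-response curves fitted.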
USP1-UAF1 inh: USP1/UAF1 (human) deubiquitinase inhibition; O94782; recombinant USP1/UAF1, Ub-Rhodamine cleavage fluorescence; Potency, µM (series often up to 57.1 µM), actives largely listed as inhibitors; actives 0.23% (n = 390,000); note: nearly all actives have a fitted effect of over 60% in size
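High-throughput fluorogenic screen: 1nM USP1/UAF1 complex, Ub-Rho substrate 150nM final, 50mM HEPES pH 7.8 with 0.5mM EDTA, 0.1 mg/ml BSA, 1mM TCEP and 0.01% Tween-20.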
ATXN2 expr inh: ATXN2 expression inhibition; HEK-293 ATXN2-luciferase reporter, luminescence, 24 h; Potency, µM (highest dose often 57 µM), actives largely listed as inhibitors; actives 0.72% (n = 360,000); AID 1745845; note: nearly all actives have a fitted effect of over 55% in size
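qHTS (up to 57 uM final) was run with 24 h compound exposure of reporter cells at 37 °C. Each well was multiplexed: SteadyGlo luminescence measured ATXN2-luciferase expression after a fluorogenic Gly-Phe-AFC viability readout (25 uM final).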
ATXN viability: cell viability loss in ATXN counter-screen; S2 cells (HEK-293 line with an ATXN2-luciferase reporter) viability, CellTiter-Fluor protease fluorescence, 24 h; Potency, µM (highest dose often 56.7 µM), usual class: cytotoxic; actives 0.49% (n = 400,000); AID 651635; note: nearly all actives have a fitted effect of over 40% in size
Numbers stand for hits; n = inactive; u = inconclusive; x = not tested or not shown. Unless noted, calls come from the whole dose curve; as a rule, active = well fitted curve in the direction sought with a large enough effect; inconclusive = small, poorly fitted or top-dose-only effect, or another doubt; inactive = no such curve, though single readings can be large; an effect the other way counts as inactive or inconclusive.

SMILES	IL-1B inflam inh	USP2a block	USP1-UAF1 inh	ATXN2 expr inh	ATXN viability
CC(C)(C)c1ccc(C(=O)NCc2ccc(Cl)cc2)cc1	n	n	u	n	n
CCOC(=O)CNC1CC(=O)N(c2ccc(Br)cc2)C1=O (centres undefined)	n	n	n	n	n
O=C(Nc1nc2cc3c(cc2s1)OCO3)c1ccco1	n	n	u	u	n
O=C(COC(=O)c1ccccc1C(=O)c1ccccc1)Nc1ccc(SC(F)F)cc1	-76.8	n	n	n	n
O=C(NC(c1ccc(-c2ccccc2)cc1)c1cnccn1)C1CCN(Cc2ccc3c(c2)OCO3)CC1 (centres undefined)	n	x	x	u	31.6µM
COc1ccc(OC)c(C(=O)/C=C/c2ccccc2C(F)(F)F)c1	-110	n	n	u	n
N/C(=N\OC(=O)/C=C/c1ccccc1Cl)c1cccnc1	n	n	n	n	n
Cc1ccc(C)c(Cn2nc(-c3ccccc3)ccc2=O)c1	-75	n	n	n	u
Cc1ccc(NC(=O)C2=C(c3ccccc3)S(=O)(=O)CCS2(=O)=O)cc1	-104.0	n	n	u	11.2µM
Nc1nc(CCl)nc(Nc2ccc3ccccc3c2)n1	-99	n	n	3.8µM	3.4µM
Cc1cc(N/N=C/c2ccccc2F)nc(NCc2ccccc2)n1	n	n	n	n	n
CCOC(=O)Cc1csc(NC(=O)CCCCCN2C(=O)c3ccccc3C2=O)n1	-55.6	n	n	n	n
S=C(Nc1ccccc1)Nc1ccc(OCc2ccc(Cl)cc2Cl)cc1	n	n	n	1µM	n
O=C(NCCCN1CCOCC1)c1ccc2c(=O)n(Cc3cccc(Br)c3)c(=S)[nH]c2c1	-64.7	n	n	n	n
O=C(Nc1cccc([N+](=O)[O-])c1)c1ccc([N+](=O)[O-])o1	-103	x	n	x	u
Cc1ccc(-c2[nH]ncc2/C=C(\C#N)C(=O)NC2CCCCC2)cc1	-58.8	n	n	n	u
CCN1CCN(c2ccc(NC(=O)c3ccco3)cc2Cl)CC1	n	n	n	n	n
CC(C)(C)c1cc(C(=O)CCN2CCOCC2)cc(C(C)(C)C)c1O	-100.6	n	n	n	n
Nc1c(C(=O)NCCN2CCOCC2)c2nc3ccccc3nc2n1-c1ccc2c(c1)OCO2	-59.0	n	n	n	n
COc1ccc2[nH]c(=O)c(CN(CC3CCCO3)C(=O)Nc3ccccc3OC)cc2c1 (centres undefined)	-61.7	n	n	n	n
CC1(C)CC(=O)C2=C(C1)OC1=C(C(=O)CC(C)(C)C1)C2c1ccc(O)cc1O	-104	n	n	n	u
Cc1ccc(C)c(N(CC(=O)NC2CCCC2)C(=O)CCC(=O)Nc2nccs2)c1	u	n	n	n	n
CC(C)OC(=O)CSc1nnc(COc2ccc([N+](=O)[O-])cc2)n1C	-98	n	n	n	x
Cc1ccc(-c2nc(NCc3cccnc3)c3ccccc3n2)cc1	-76.2	n	n	n	u
Cc1ccc(S(=O)(=O)N2C[C@H]3N(C(=O)OC(C)C)N(C(=O)OC(C)C)C[C@H](OC(=O)Nc4cccs4)[C@@]3(O)C2)cc1	-80.4	x	n	n	u
SMILES	IL-1B inflam inh	USP2a block	USP1-UAF1 inh	ATXN2 expr inh	ATXN viability
CCCCNC(=O)C[C@@H]1C[C@@]2(C(=O)OCC)CCC=C2N(Cc2ccc(Cl)cc2Cl)C1=O	u	x	x	n	u
O=C(NC1CCC(O)CC1)c1ccc(Br)o1 (centres undefined)	n	n	u	n	n
CCN1c2ccccc2-c2nc(SCC(=O)NCc3ccccc3)ncc2S1(=O)=O	x	x	n	n	n
CN1CCN(Cn2cc(/C=C/C(=O)c3ccccc3)c3ccccc32)CC1	-66	n	n	n	u
CCN1CC=C2C(C#N)=C(N)C(C#N)(C#N)[C@H](c3cccc(OC)c3OC)[C@H]2C1	n	n	32µM	n	n
CCOc1ccc2nc(NC(=O)Nc3ccccc3)sc2c1	n	u	n	n	n
O=[N+]([O-])c1ccc(N=Nc2c(O)[nH]c3ccc(F)cc23)cc1	n	n	n	n	u
O=C1/C(=C\c2ccc(O)c(O)c2)SC(=S)N1Cc1ccccc1	-87	n	n	u	28µM
N#CC(C#N)=C(Nc1ccc(F)cc1)SCc1cccc(Br)c1	-96	n	n	u	u
Cc1cccc(/C=C2\Oc3cc(OS(C)(=O)=O)ccc3C2=O)c1	-56	n	n	n	n
OCCC1CN(Cc2nc(-c3ccccc3)cs2)CCN1Cc1ccc(F)cc1 (centres undefined)	-76	n	n	n	n
O=c1oc2cc(OCc3c(F)cccc3Cl)ccc2cc1-c1ccccn1	n	n	n	n	n
O=C(CCN1C(=O)/C(=C\c2ccccc2F)SC1=S)N1CCCCC1	u	n	n	u	20µM
CC1c2[nH]c3ccccc3c2CCN1C(=O)Nc1ccccc1 (centres undefined)	n	n	n	n	n
O=C(Cn1ncc2c3ccccc3n(Cc3ccccc3)c2c1=O)NCCCN1CCCCC1	x	x	n	n	u
O=[N+]([O-])c1cccc(N=Nc2ccc(O)cc2O)c1	-68	x	u	u	u
Cc1cn([C@H]2C[C@H](O)[C@@H](CNC=O)O2)c(=O)[nH]c1=O	n	x	n	n	n
CCCCCn1c(=O)[nH]c2cc(C(=O)NC3CCN(Cc4ccccc4)CC3)ccc2c1=O	n	x	n	n	n
COc1cccc(-c2ccnc(-n3ncc(C(=O)N(C)CCc4ccccn4)c3C)n2)c1	x	x	x	x	n
CC(=O)c1ccc(-c2ccc(C(=O)Nc3nc(C)c(C(C)=O)s3)o2)cc1	n	n	n	n	n
FC(F)(F)c1nnc2c(Sc3ccccc3)nc3ccccc3n12	u	n	n	n	n
COc1ccccc1N(CC(O)CN1CCOCC1)S(=O)(=O)c1ccccc1 (centres undefined)	n	n	n	n	n
c1ccc(Nc2nc(N3CCNCC3)nc(N3CCOCC3)n2)cc1	-63	n	n	n	n
CC(=O)c1c(C)n(CCc2ccc(Cl)cc2)c2ccc(O)cc12	n	n	n	n	n
Cc1ccc(C)c(Cn2nnc3c(=O)[nH]c(C4CCN(S(=O)(=O)c5ccc(S(=O)(=O)NC6CC6)cc5)CC4)nc32)c1	-54	n	n	n	n
CCOC(=O)N1CCN(S(=O)(=O)c2ccc(C(=O)Nc3sc4c(c3C(=O)OC)CCN(C)C4)cc2)CC1	-100	n	n	u	u
COc1ccc(Cn2cc3c(-c4ccc(F)cc4)nnc-3c3cc(OC)c(OC)cc32)cc1	n	n	n	31.6µM	n
CCOC(=O)c1[nH]c2ccccc2c1NC(=O)c1ccc(Br)cc1	x	x	n	n	n
